From PubChem
Most compounds without a hit are left out; they make up all but 3.7% or so of the library.
Anthrax LF prot: inhibitors of Bacillus anthracis lethal factor protease. P15917. multiplex microsphere protease cleavage assay, LF. inhibition, % at 10 µM. 0.12% of 360,000 active; further: plate controls were buffer without enzyme for full effect and enzyme alone for no effect
Target sequence (P15917 whole entry, looked up): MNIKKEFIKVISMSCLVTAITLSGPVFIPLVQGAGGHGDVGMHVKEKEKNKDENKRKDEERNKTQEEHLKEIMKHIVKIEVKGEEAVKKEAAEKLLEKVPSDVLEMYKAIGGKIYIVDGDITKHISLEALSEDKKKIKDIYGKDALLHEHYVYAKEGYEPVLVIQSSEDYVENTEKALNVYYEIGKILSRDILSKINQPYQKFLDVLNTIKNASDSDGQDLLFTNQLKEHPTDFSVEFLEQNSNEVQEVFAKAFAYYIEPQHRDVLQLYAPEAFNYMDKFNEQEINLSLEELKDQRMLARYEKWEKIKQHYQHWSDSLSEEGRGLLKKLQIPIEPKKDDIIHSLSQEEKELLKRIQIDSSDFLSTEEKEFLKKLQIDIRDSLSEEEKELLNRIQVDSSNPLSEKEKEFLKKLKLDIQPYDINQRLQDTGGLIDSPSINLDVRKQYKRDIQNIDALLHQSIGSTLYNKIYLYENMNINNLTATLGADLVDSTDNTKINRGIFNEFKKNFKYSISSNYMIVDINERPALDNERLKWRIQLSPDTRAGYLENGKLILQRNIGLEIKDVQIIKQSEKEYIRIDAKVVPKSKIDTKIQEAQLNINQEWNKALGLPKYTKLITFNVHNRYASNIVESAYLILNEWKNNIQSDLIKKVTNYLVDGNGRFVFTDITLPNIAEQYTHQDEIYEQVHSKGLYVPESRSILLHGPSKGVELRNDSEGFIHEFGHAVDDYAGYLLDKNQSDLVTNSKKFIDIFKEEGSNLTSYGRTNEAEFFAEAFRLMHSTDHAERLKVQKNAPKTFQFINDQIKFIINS
BJeLR lethal: kills HRASV12-expressing BJeLR cells | BJeLR (HRASV12) viability, CellTiter-Glo ATP luminescence, 48 h | inhibition, % (concentration not given with the values) | 0.17% of 300,000 active | AID 1554; in the data active means inhibition above about 50%; inconclusive means no clear call, values can overlap the other calls
BoNT-A LC inh2: blocks Botulinum neurotoxin A light chain protease; multiplex microsphere protease substrate cleavage, flow cytometry; inhibition, % at 10 µM; 0.17% of 360,000 active; AID 588499; further: plate controls were buffer without enzyme for full effect and enzyme alone for no effect
BH1578 lux ind: inducers of Vibrio cholerae quorum light production without autoinducers | V. cholerae BH1578 lux reporter, luminescence, 6 h | activation, % at 18.7 µM | 0.16% of 350,000 active; in the data active means activation mostly above about 9.7%, no sharp cut-off; inconclusive means no clear call, values can overlap the other calls; inactive means mostly below about 3.7%
BoNT-F LC inh: blocks Botulinum neurotoxin F light chain protease. inhibition, % at 10 µM. Multiplex microsphere protease cleavage assay, flow cytometry. 0.22% of 360,000 active; in the data active means inhibition above about 35%, passing the limit was not always enough; inconclusive means no clear call, values can overlap the other calls; further: plate controls were buffer without enzyme for full effect and enzyme alone for no effect
Autofluor counter: compound fluorescence in toxin protease inhibitor counterscreen | compound autofluorescence counterscreen, microsphere flow cytometry; stronger effect = higher value | fluorescence intensity (concentration not given with the values) | 3.1% of 360,000 active; in the data active means fluorescence intensity above about 16000; inconclusive means no clear call, values can overlap the other calls
An asterisk follows results filed as active; i = inactive; u = inconclusive; x = not tested or not shown. Unless noted, no stated cut-off is given here; in the data, active means inhibition above about 30%; inconclusive means no clear call, values can overlap the other calls; inactive means below that.

SMILES	Anthrax LF prot	BJeLR lethal	BoNT-A LC inh2	BH1578 lux ind	BoNT-F LC inh	Autofluor counter
CCC(=O)Nc1cc(SCCO)cc([N+](=O)[O-])c1	-2	7	-2	0	-1	16916*
C=CCn1c(SCC(=O)NC2CC2)nnc1-c1cccs1	2	8	1	i	-7	5315
Cc1ccc(C(O)c2ncc(-c3cccc4ccccc34)[nH]2)c(C)c1 (configuration not stated)	-4	x	0	0	-3	3452
COc1ccc(NCc2nnc(SCC(=O)Nc3cc(C)cc(C)c3)o2)cc1	-3	-4	u	-2	-2	21267*
Cc1ccc(OC(C)C(=O)N2CCCc3ccccc32)cc1 (configuration not stated)	-7	-8	u	0	-8	17127*
CCc1nc2ccc(C(=O)NCc3ccccc3OC)cn2c1N(CC)Cc1cccc(Br)c1	-4	x	0	-1	-5	4186
O=C(Nc1ccc(Cl)c(Cl)c1)c1ccc(Cn2cc(Cl)cn2)cc1	-1	-4	0	i	2	2565
O=C(c1ccc2nc3ccc(Cl)cc3c(=O)n2c1)N1CCOCC1	0	-3	-2	1	0	21084*
CCC(=O)N(c1nnc(SCC(=O)Nc2sccc2C(N)=O)s1)C1CC1	6	x	1	i	4	2842
CCN(CC)CCN1C(=O)c2ccccc2NC1c1ccc(F)cc1 (configuration not stated)	0	0	0	0	0	9923
CCC(C)(O)c1cnc(CC(C)C)c(=O)n1O (configuration not stated)	-3	x	0	0	-6	5488
CCOc1ccc(-c2csc(NC(=O)C3CCCO3)n2)cc1 (configuration not stated)	-1	0	-2	0	-3	21480*
CC1CN(S(=O)(=O)c2ccc(Cl)c(C(F)(F)F)c2)CC(C)O1 (configuration not stated)	2	-7	u	0	-3	16300*
Cc1cc(=O)n2nc(N3CCCC(C(=O)Nc4cccc(C)c4C)C3)sc2n1 (configuration not stated)	5	x	-1	0	2	8983
Cc1c(NC(=O)C(C)Sc2nc3ccccc3c(=O)n2CCO)c(=O)n(-c2ccccc2)n1C (configuration not stated)	-1	5	-7	i	-5	21769*
O=C(NCc1ccc2c(c1)OCO2)c1cccc(S(=O)(=O)N2CCCCC2)c1	-1	1	u	1	-3	17025*
CCCC(=O)Nc1cccc(-c2nc3ccccc3o2)c1	-1	3	1	i	-5	2974
Nc1ccc2c(c1)C(=O)C(=O)c1ccccc1-2	-9	114*	-1	-1	2	2145
c1ccc(Cn2ncc3c(N4CCN(c5ccccc5)CC4)ncnc32)cc1	-1	x	0	0	-6	3614
Cc1nc2c(C(=O)NCCC3=CCCCC3)c[nH]n2c(=O)c1Cl	-1	5	2	1	2	23190*
Cc1cccc(CNC(=O)C2CCC(=O)N(CCCc3ccccc3)C2)c1 (configuration not stated)	3	x	0	1	-2	3951
CCn1c(CNC(=O)c2ccco2)nnc1SCC(=O)Nc1cc(C)c(C)cc1Br	1	7	u	0	0	22252*
O=Cc1ccc([B-](F)(F)F)s1	-1	x	0	1	-3	3749
COC(=O)[C@]12CCCCC=C1N(Cc1cccc3ccccc13)C(=O)[C@H](CC(=O)N1CCN(C(=O)C3CC3)CC1)C2	-3	x	0	x	2	5163
CCc1cc[n+](/C(C(=S)Nc2cccc(C)c2)=C(/[O-])c2ccc(C)c([N+](=O)[O-])c2)cc1	9	8	32*	i	-22	3019
SMILES	Anthrax LF prot	BJeLR lethal	BoNT-A LC inh2	BH1578 lux ind	BoNT-F LC inh	Autofluor counter
CCCCCCCn1c(=N)n(CC(=O)c2ccco2)c2ccccc21	72*	2	8	i	i	u
COc1ccc(/C(N)=N/OC(=O)c2cc(-c3ccccc3)nc3ccccc23)cc1	-4	-13	2	i	-1	19686*
CCS(=O)(=O)Nc1ccc(C2=NN(C(=O)c3ccco3)C(c3ccc(C)cc3)C2)cc1 (configuration not stated)	-13	-9	u	i	-2	16946*
CCCCOc1ccc(/C=C/C(=O)NCCc2nc3ccccc3[nH]2)cc1	-2	-14	-4	-1	-8	21858*
O=C(NCc1ccccc1)NC1(C(=O)Nc2ccc3c(c2)OCCO3)CCCCC1	0	5	3	i	6	22030*
Cc1c(Cl)cccc1NC(=O)Cn1c(CCC(=O)O)ccc1-c1ccccc1	-12	-5	-2	i	48*	4011
O=C(C1CCN(S(=O)(=O)c2ccc(F)cc2)CC1)N1CC=C(c2ccccc2)CC1	-13	7	4	-3	4	17943*
CN(C)S(=O)(=O)Nc1ccc(C(=O)O)cc1	-1	-6	2	5	3	21783*
Cc1onc(-c2c(Cl)cccc2Cl)c1C(=O)NCc1ccccn1	-1	19	-1	0	-6	10814
COc1cccc(OC)c1C(=O)NC(C)C12CC3CC(CC(C3)C1)C2 (configuration not stated)	4	1	1	i	35*	3724
CCOC(=O)C1(C)CCCN1C(=O)c1ccc(OC)cc1 (configuration not stated)	0	x	0	0	0	3614
COc1ccc(-c2cc(C(=O)Nc3cc(C)nn3-c3ccccc3)no2)cc1	-4	-8	0	0	1	3319
COc1ccc(S(=O)(=O)N(CCc2ccccc2)CC(=O)NC(C)C)cc1	-1	6	0	0	-1	22967*
CCOc1ccc(NC(=O)c2cccc(S(=O)(=O)NCc3cccnc3)c2)cc1	-6	x	0	-6	6	3785
CN(C)CC(=O)c1ccc(-c2ccccc2)cc1	1	8	1	0	2	20222*
COc1ccc(/C=C2/SC(=O)N(NS(=O)(=O)c3ccccc3)C2=S)cc1OC	-9	-1	6	i	4	21520*
COc1cc(C)ccc1S(=O)(=O)NC(=O)Cn1nnc(COc2ccc3c(c2)CCCC3)c1C	-5	x	-1	-1	-4	4056
CC(C)OC(=O)CSc1nnc(-c2cnccn2)n1-c1ccc(Cl)cc1	-4	4	u	i	-7	21757*
O=C(CSc1nccc(=O)[nH]1)c1ccccc1Br	-3	4	0	0	-2	16683*
COc1ccccc1C(=O)COC(=O)Cc1c[nH]c2ccccc12	5	2	6	i	33	5107
O=C(CN1C(=O)CC(c2ccco2)Sc2ccccc21)Nc1ccccc1F (configuration not stated)	-1	-4	0	0	-1	5725
COc1ccc(C(CNC(=O)C(C)c2ccc3cc(OC)ccc3c2)N(C)C)cc1 (configuration not stated)	-6	3	-2	-1	7	2918
COc1ccc(C(O)c2nc(-c3ccccc3)cs2)cc1 (configuration not stated)	-4	x	-1	0	-4	3688
CCN1CCN(Cc2cc(Br)cc(OC)c2O)CC1	2	0	0	0	0	22198*
